Laboratory results from PubChem BioAssay (Tox21).
Results filed as inconclusive are left out. Calls of active or inactive are those of the source. Unless noted, the call rests on the fitted dose curve.

Tests used:
[1] = Nuclear factor erythroid 2-related factor 2/antioxidant responsive element (Nrf2/ARE) small molecule agonists: luciferase reporter gene qHTS assay in human keratinocytes (AID 1919969); further: nearly all actives have a fitted effect of over 35% in size; further: potency means the concentration at half of the fitted maximal effect
[2] = target: Gonadotropin-releasing hormone receptor (Homo sapiens) (UniProt P30968); assay: Human gonadotropin-releasing hormone receptor (GnRHR) small molecule agonists, calcium flux assay in GnRHR-HEK293 cells (AID 1920063); further: nearly all actives have a fitted effect of over 35% in size
Method in brief: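 Calcium flux, agonist mode, human GnRHR stably integrated in HEK293; dye 1 h at 37 C before compound; Ex/Em=480/540 kinetic read, 3 min; 15 concentrations, triplicate.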

[3] = target: KiSS-1 receptor (Homo sapiens) (UniProt Q969F8); assay: Human kisspeptin (KISS1R) small molecule agonists, calcium flux assay in KISS1R-HEK293 cells (AID 1920064; active means well fitted activation curve with a large enough effect in the repeat runs)
Method in brief: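 Triplicate 15-concentration series were applied to dye-loaded human KISS1R HEK293 cells, and agonist-evoked calcium fluorescence was captured for 3 min.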

[4] = G protein-coupled receptor (GPCR) small molecule agonists, calcium flux assay: HEK293 wild type cell line counter screen (AID 1920065)
Method in brief: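 Non-specific calcium responders were flagged by adding DMSO-dissolved compounds to dye-loaded cells and reading 480/540 nm fluorescence each second for 3 min; ATP served as positive control.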

[5] = p53 small molecule agonists, cell-based qHTS assay with human liver microsomes (AID 1963577);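 further: p53 response element beta-lactamase reporter cells with liver microsomes plus NADPH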
Method in brief: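 With metabolic activation: human liver microsomes (0.5 mg/mL final) plus NADPH (0.5 mg/mL final) added alongside compounds to p53RE-bla cells; 16 h 37 C exposure; beta-lactamase read by LiveBLAzer fluorescence.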

[6] = p53 small molecule agonists, cell-based qHTS assay with rat liver microsomes (AID 1963578)
Method in brief: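 Metabolic activation by rat liver microsomes and NADPH, each 0.5 mg/mL final, added right after compounds to p53RE-bla reporter cells (4,000/well, plated 5 h earlier). 16 h at 37 C, then LiveBLAzer substrate for 2 h at room temperature in the dark; fluorescence read-out.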

[7] = p53 small molecule agonists, cell-based qHTS assay with human liver microsomes: qHTS cell viability counter screen (AID 1963579); further: nearly all actives have a fitted effect of over 45% in size
Method in brief: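 Metabolic activation used human liver microsomes and NADPH, both 0.5 mg/mL final, over 16 hours at 37 C on p53RE-bla cells (4,000/well). Cytotoxicity measured by CellTiter-Glo luminescence, 30 min at room temperature.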

[8] = p53 small molecule agonists, cell-based qHTS assay: qHTS cell viability counter screen (AID 1963581); further: nearly all actives have a fitted effect of over 45% in size
Method in brief: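 Multiplexed with the reporter read, a CellTiter-Glo step (30 min, room temperature) gauges ATP-based viability of HCT-116 p53RE-bla cells after 16 h compound incubation at 37 C.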

[9] = target: 5-hydroxytryptamine receptor 2A (Homo sapiens) (UniProt P28223); assay: 5-hydroxytryptamine receptor 2A (HTR2A) small molecule antagonists, cell-based qHTS assay (AID 1963586); further: nearly all actives have a fitted effect of over 45% in size
Method in brief: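 CHO cells stably expressing human HTR2A were plated for 18 h at 37 C, then loaded with calcium dye for 1 h. Compounds were preincubated 5 min at room temperature before DOI (4 nM solution) was added. Kinetic fluorescence was read for 3 min.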

[10] = target: 5-hydroxytryptamine receptor 2A (Homo sapiens) (UniProt P28223); assay: 5-hydroxytryptamine receptor 2A (HTR2A) small molecule agonists, cell-based qHTS assay (AID 1963587); further: nearly all actives have a fitted effect of over 30% in size
Method in brief: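 Kinetic calcium-flux fluorescence (2 min, 1 sec intervals) after compound addition in agonist mode. HTR2A-CHO cells were cultured 18 h, then dye-loaded 1 h at 37 C.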

[11] = target: Muscarinic acetylcholine receptor M1 (Homo sapiens) (UniProt P11229); assay: Cholinergic receptor muscarinic 1 (CHRM1) small molecule antagonists, cell-based qHTS assay (AID 1963588); further: nearly all actives have a fitted effect of over 40% in size
Method in brief: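 Compounds were tested at 15 concentrations in three independent runs. Dye-loaded CHRM1-CHO cells were exposed 5 min at room temperature before stimulation by acetylcholine added at 50nM. Intracellular calcium was read kinetically on FDSS for 3 min.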

[12] = target: Muscarinic acetylcholine receptor M1 (Homo sapiens) (UniProt P11229); assay: Cholinergic receptor muscarinic 1 (CHRM1) small molecule agonists, cell-based qHTS assay (AID 1963589); further: nearly all actives have a fitted effect of over 35% in size
Method in brief: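 qHTS, 15-point titration, 3 independent runs: compounds pin-transferred onto dye-loaded CHRM1-CHO cells (human M1), calcium fluorescence followed every second to detect agonism.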

[13] = cAMP Responsive Elements (CRE) small molecule agonists, cell-based qHTS assay (AID 1963590)
Method in brief: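 Quantitative HTS for CRE agonists: HEK 293T CRE-bla cells, overnight plating, 3 h compound incubation at 37 C/5% CO2, then 2 h room-temperature LiveBLAzer B/G FRET substrate loading.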

[14] = cAMP Responsive Elements (CRE) small molecule antagonists, cell-based qHTS assay (AID 1963591; active means well fitted inhibition curve with a large enough effect in the signal ratio in the repeat runs, not every such curve was filed as active; the % refers to the signal ratio)
Method in brief: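 Fluorescence intensity from cleaved LiveBLAzer B/G substrate (2 h, room temperature) quantified CRE-bla activity in HEK 293T cells exposed 3 h to compound with 0.25 uM final NKH477.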

[15] = target: Beta-2 adrenergic receptor (Homo sapiens) (UniProt P07550); assay: Adrenergic beta2 receptor (ADRB2) small molecule antagonists, cell-based qHTS assay (AID 1963592); further: series mostly up to about 92 µM; nearly all actives have a fitted effect of over 50% in size
Method in brief: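 Assay format: CHO-ADRB2 cells, 18-20hr seeding at 37C/5% CO2, then compound plus 1nM isoproterenol agonist mix for 0.5hr RT. Homogeneous time-resolved fluorescence cAMP detection after 1hr, expressed as 665/615 nm ratio.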

[16] = target: Beta-2 adrenergic receptor (Homo sapiens) (UniProt P07550); assay: Adrenergic beta2 receptor (ADRB2) small molecule agonists, cell-based qHTS assay (AID 1963593);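 further: CHO cells stably overexpressing human ADRB2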
Method in brief: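 CHO cells stably over-expressing ADRB2 were plated overnight at 37C, then dosed with compounds plus a stimulation mix containing 100uM IBMX and 25uM Ro-20-1724 for 0.5hr at room temperature. cAMP was measured by HTRF competition, 1hr.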

[17] = target: D(2) dopamine receptor (Homo sapiens) (UniProt P14416); assay: Dopamine D2 receptor (DRD2) small molecule antagonists, cell-based qHTS assay (AID 1963595; active means well fitted inhibition curve with a large enough effect in the signal ratio in the repeat runs, with a control signal flat; the % refers to the signal ratio)
Method in brief: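 HEK293 cells stably expressing DRD2, preincubated with 0.1 mM Ro20-1724 and compounds 10 min, were stimulated with 200 nM NKH477 plus 12 nM quinpirole for 30 min at room temperature; cAMP measured by HTRF (665/620 nm).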

[18] = target: D(2) dopamine receptor (Homo sapiens) (UniProt P14416); assay: Dopamine D2 receptor (DRD2) small molecule agonists, cell-based qHTS assay (AID 1963594); further: nearly all actives have a fitted effect of over 35% in size
Method in brief: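 cAMP accumulation in DRD2-HEK293 cells measured by HTRF after 1 h detection; compounds added 10 min before NKH477 (200nM […]) forskolin-analogue stimulation, 30 min at room temperature, with Ro20-1724 present at 0.1 mM final.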

[19] = p53 small molecule agonists, cell-based qHTS assay (AID 1963582; active means well fitted activation curve with a large enough effect in the signal ratio in the repeat runs, not every such curve was filed as active; the % refers to the signal ratio)
Method in brief: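 Beta-lactamase reporter cells (p53RE-bla) treated with compounds for 16 h at 37 C; FRET substrate, 2 h, room temperature; fluorescence intensity.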

[20] = p53 small molecule agonists, cell-based qHTS assay with rat liver microsomes: qHTS cell viability counter screen (AID 1963580); further: nearly all actives have a fitted effect of over 45% in size
Method in brief: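 Cytotoxicity counter screen: intracellular ATP read by CellTiter-Glo luminescence in the p53 reporter wells. HCT-116 p53RE-bla cells were treated for 16 h at 37 C alongside rat liver microsomes and NADPH, each 0.5 mg/mL final.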
On the % scale 0 is the no-effect control and ±100 the full control effect.

Gonadotropin-releasing hormone receptor (Homo sapiens), sequence (P30968 whole entry, looked up): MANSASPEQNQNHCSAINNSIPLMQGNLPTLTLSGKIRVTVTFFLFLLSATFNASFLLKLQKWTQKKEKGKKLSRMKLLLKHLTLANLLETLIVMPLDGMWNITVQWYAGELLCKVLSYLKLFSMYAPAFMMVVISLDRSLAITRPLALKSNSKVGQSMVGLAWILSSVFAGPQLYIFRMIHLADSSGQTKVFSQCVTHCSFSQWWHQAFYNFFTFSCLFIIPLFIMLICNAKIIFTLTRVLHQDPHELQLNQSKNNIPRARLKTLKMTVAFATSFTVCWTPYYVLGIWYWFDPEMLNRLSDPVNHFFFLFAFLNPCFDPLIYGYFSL
5-hydroxytryptamine receptor 2A (Homo sapiens), sequence (P28223 whole entry, looked up): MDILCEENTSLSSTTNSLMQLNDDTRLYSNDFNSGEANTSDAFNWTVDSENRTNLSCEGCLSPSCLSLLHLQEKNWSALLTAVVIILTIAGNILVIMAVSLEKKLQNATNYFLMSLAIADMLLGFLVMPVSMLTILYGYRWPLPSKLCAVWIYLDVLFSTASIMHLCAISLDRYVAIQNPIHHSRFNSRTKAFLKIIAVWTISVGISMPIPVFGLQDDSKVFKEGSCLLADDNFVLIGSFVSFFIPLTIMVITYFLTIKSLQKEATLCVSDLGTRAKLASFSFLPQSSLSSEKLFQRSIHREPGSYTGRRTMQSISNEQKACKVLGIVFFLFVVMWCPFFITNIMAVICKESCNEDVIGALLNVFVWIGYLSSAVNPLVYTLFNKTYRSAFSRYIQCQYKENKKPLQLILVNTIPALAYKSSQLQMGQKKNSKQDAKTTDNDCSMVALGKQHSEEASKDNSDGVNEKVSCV
Beta-2 adrenergic receptor (Homo sapiens), sequence (P07550 whole entry, looked up): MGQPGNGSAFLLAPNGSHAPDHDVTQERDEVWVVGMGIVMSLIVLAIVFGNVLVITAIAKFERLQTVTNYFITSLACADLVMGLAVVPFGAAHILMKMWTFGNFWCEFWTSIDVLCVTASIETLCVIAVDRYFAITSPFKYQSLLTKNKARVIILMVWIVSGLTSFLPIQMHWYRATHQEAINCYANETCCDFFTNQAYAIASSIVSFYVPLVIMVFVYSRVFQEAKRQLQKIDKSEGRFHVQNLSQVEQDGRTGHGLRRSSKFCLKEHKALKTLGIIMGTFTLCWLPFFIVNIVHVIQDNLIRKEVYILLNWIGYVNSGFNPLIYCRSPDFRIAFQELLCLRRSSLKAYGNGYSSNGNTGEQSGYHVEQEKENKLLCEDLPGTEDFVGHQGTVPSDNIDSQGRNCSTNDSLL
Muscarinic acetylcholine receptor M1 (Homo sapiens), sequence (P11229 whole entry, looked up): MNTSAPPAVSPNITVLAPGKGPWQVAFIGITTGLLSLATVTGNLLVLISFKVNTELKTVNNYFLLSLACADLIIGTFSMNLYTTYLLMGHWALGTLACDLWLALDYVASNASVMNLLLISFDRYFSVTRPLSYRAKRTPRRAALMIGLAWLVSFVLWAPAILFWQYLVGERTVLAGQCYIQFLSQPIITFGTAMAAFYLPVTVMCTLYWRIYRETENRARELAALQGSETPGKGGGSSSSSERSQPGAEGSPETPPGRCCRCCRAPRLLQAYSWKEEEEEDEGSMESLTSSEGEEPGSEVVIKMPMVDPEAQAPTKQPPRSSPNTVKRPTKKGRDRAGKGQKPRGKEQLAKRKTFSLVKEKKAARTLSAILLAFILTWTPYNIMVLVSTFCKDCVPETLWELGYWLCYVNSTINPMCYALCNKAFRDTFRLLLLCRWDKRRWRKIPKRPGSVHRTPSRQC
D(2) dopamine receptor (Homo sapiens), sequence (P14416 whole entry, looked up): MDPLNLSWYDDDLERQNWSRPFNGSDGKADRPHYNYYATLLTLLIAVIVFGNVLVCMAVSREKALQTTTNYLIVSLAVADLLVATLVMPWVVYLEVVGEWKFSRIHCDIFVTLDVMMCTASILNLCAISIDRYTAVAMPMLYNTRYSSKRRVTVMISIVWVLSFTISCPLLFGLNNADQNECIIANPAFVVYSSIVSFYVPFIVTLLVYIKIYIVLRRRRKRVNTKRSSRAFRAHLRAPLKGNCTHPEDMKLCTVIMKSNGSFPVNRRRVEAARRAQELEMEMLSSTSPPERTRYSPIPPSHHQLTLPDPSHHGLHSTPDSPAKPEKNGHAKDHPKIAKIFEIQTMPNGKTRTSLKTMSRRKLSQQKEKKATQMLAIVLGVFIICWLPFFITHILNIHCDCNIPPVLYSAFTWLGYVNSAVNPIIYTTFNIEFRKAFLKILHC
KiSS-1 receptor (Homo sapiens), sequence (Q969F8 whole entry, looked up): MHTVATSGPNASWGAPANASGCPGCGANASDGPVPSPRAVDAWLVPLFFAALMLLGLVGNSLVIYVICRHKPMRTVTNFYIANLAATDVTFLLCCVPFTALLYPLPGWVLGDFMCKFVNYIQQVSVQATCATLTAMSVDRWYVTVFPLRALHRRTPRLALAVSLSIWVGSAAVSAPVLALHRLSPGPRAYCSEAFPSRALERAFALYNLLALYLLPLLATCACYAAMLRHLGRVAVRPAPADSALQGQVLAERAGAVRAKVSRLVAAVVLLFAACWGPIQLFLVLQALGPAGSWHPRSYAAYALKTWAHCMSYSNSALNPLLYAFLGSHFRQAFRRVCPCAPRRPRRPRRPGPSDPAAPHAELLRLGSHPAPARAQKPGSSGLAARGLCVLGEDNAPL

Cc1onc(-c2c(Cl)cccc2Cl)c1C(=O)N[C@@H]1C(=O)N2[C@@H]1SC(C)(C)[C@@H]2C(=O)O
inactive: Potency [1] | Potency [2] | Potency [3] | Potency [4] | Potency [5] | Potency [6] | Potency [7] | Potency [8] | Potency [9] | Potency [10] | Potency [11] | Potency [12] | Potency [13] | Potency [14] | Potency [15] | Potency [16] | Potency [17]

O=c1cc(-c2ccccc2)oc2cc(O)cc(O)c12
inactive: Potency [2] | Potency [3] | Potency [4] | Potency [5] | Potency [6] | Potency [7] | Potency [8] | Potency [9] | Potency [10] | Potency [11] | Potency [12] | Potency [15] | Potency [18] | Potency [17]
active: Potency [1] 24.3 µM

CC1CCCNC1 (stereo not given)
inactive: Potency [2] | Potency [3] | Potency [4] | Potency [5] | Potency [6] | Potency [8] | Potency [19] | Potency [9] | Potency [10] | Potency [11] | Potency [12] | Potency [13] | Potency [14] | Potency [15] | Potency [17]
active: Potency [1] 67.1 µM

Oc1c(Cl)cc(Cl)c2cccnc12
inactive: Potency [2] | Potency [3] | Potency [4] | Potency [5] | Potency [7] | Potency [20] | Potency [8] | Potency [9] | Potency [10] | Potency [11] | Potency [12] | Potency [15] | Potency [18] | Potency [17]
active: Potency [1] 0.188 µM

CC1=NN(c2cc(Cl)c(S(=O)(=O)O)cc2Cl)C(=O)C1N=Nc1ccc(S(=O)(=O)O)cc1 (stereo not given)
inactive: Potency [1] | Potency [2] | Potency [3] | Potency [4] | Potency [5] | Potency [6] | Potency [7] | Potency [8] | Potency [10] | Potency [11] | Potency [12] | Potency [13] | Potency [14] | Potency [15] | Potency [16] | Potency [18] | Potency [17]

CN(C)C(=O)NC1(c2ccccc2)CCN(CCC[C@]2(c3ccc(Cl)c(Cl)c3)CCCN(C(=O)c3ccccc3)C2)CC1
inactive: activity, positive = activation [1] 6.8% [at 19 µM] | activity change [2] -0.446% [at 11.8 µM, active compounds read high] | activation [3] 0.0463% [at 15.8 µM] | activation [4] 0.0814% [at 11.8 µM] | activation [5] 8.31% [at 13.5 µM] | activation [6] 0.0763% [at 13.6 µM] | activity change, negative = cytotoxicity [20] -4.37% [at 13.5 µM] | activation [19] -4.21% [at 13.5 µM] | activity, negative = inhibition [9] 9.02% [at 12.7 µM] | activation [10] 1.46% [at 15.9 µM] | activation [12] 0.44% [at 15.8 µM] | activity change, negative = inhibition [15] 9.65% [at 19 µM] | activation [16] 0.625% [at 19 µM] | activation [18] -11.2% [at 19 µM] | activity change, negative = inhibition [17] 3.81% [at 18.9 µM]
